The record followed here is PubChem BioAssay AID1345085 (National Center for Advancing Translational Sciences (NCATS), 2018).

Molecules are shown by their SMILES. Inconclusive results are not listed. The source made the active and inactive calls. Calls follow the shape of the dose curve; as a rule, active = well fitted cell-killing curve with a large enough effect; inconclusive = small, poorly fitted or top-dose-only effect, or effect the other way; inactive = no such curve, though single readings can be large or run the other way. *1 amine or outer side, *2 acyl side, *3 side chain or, on linkers, in order; H or OH if unused. Where a SMILES comes first, the peptide text is derived from it. Bridges are numbered along the chain shown (N, C = ends). Roman numbers before positions name the chains, in order. [ ]: non-standard residue; d: D form. Actinocin(9to1) = Cc1c2oc3c(C)ccc(C(=O)[*:1])c3nc-2c(C(=O)[*:2])c(N)c1=O; NMeV = CN[C@H](C(=O)O)C(C)C; Sar = CNCC(=O)O
% is scaled to controls: 0 for no effect and ±100 for the full control effect; potency is read from the fitted curve at half-maximal effect.

In this assay the test system is SW626. Description: Confirmatory qHTS for gynecologic anti-cancer compounds from libraries of approved drugs and bioactive compounds. Also: nearly all actives have a fitted effect of over 55% in size. To be noted: gynecologic cancer cell panel viability, ATPlite luminescence, 48 h; series mostly up to 57.6 µM; activity change, negative = viability loss: at the top concentration. In short, it runs like this: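 1,000 cells/well; 16 h pre-incubation 37 C, 5% CO2; pin-transferred cpd in DMSO, 11 conc (1:3), 57.5 uM–0.977 nM; 48 h; ATPlite, 15 min RT; luminescence → IC50.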
A general note: In qHTS, concentration-response curves come from the screen itself.
Regarding `CCCS(=O)c1ccc2nc(NC(=O)OC)[nH]c2c1` (stereo not given), the “activity change, negative = viability loss” value was -17.9% (inactive).
With `Cc1cnc(Nc2ccc(CN3CCOCC3)cc2)nc1Nc1cccc(S(=O)(=O)NC(C)(C)C)c1`, the Potency is 15.3 µM (active).
With `CCN1C[C@H](C)n2c(c(O)c3c(=O)n(Cc4ccc(F)c(Cl)c4)nc(C(=O)NC)c32)C1=O`, the “activity change, negative = viability loss” value is 7.26% (inactive).
Regarding `Cc1[nH]c2ccccc2c1CCNCc1ccc(/C=C/C(=O)NO)cc1`, the Potency is 0.0968 µM (active).
`CC(C)C[C@H](NC(=O)[C@@H](NC(=O)c1cccc(-c2ccccc2)n1)[C@@H](C)O)B(O)O`: the Potency is 0.0385 µM (active).
Same read-out and setting: under `Cc1ccc(C(=O)Nc2ccc(CN3CCN(C)CC3)c(C(F)(F)F)c2)cc1C#Cc1cnc2cccnn12` stands 21.7 µM (active).
On to `NC(=O)c1cccc2cn(-c3ccc([C@@H]4CCCNC4)cc3)nc12`, for which the “activity change, negative = viability loss” value was -13.2% (inactive).
Still for that read-out and setting: the figure for `Cc1nc2ccc(CN(C)c3ccc(C(=O)NC(CCC(=O)O)C(=O)O)s3)cc2c(=O)[nH]1` (stereo not given) is -17.4% (inactive); for `CC1(C)[C@@H](O)CC[C@]2(C)[C@H]3C(=O)C=C4[C@@H]5C[C@@](C)(C(=O)O)CC[C@]5(C)CC[C@@]4(C)[C@]3(C)CC[C@@H]12` it is 16.5% (inactive).
In the case of `Cc1nc(N)nc(N)c1-c1ccc(Cl)c(Cl)c1`, the Potency is 3.85 µM (active).
Still for that read-out and setting: the figure for `Cc1csc(NC(=O)c2sc3nc4c(c(C(F)(F)F)c3c2N)CCC4)n1` is 1.72 µM (active).
With `Cc1cnc(Nc2ccc(F)cc2Cl)nc1-c1c[nH]c(C(=O)NC(CO)c2cccc(Cl)c2)c1` (stereo not given), the “activity change, negative = viability loss” value is -11.9% (inactive).
For the molecule `COc1cc(N2CCC(N3CCN(C)CC3)CC2)ccc1Nc1ncc(Cl)c(Nc2ccccc2S(=O)(=O)C(C)C)n1`, the Potency is 21.7 µM (active).
Take `Nc1ncn([C@@H]2O[C@H](CO)[C@@H](O)[C@H]2O)c(=O)n1`: the “activity change, negative = viability loss” value is 0.885% (inactive).
As to `Oc1cn2c(n1)Nc1ccc(Cl)c(Cl)c1C2`, the “activity change, negative = viability loss” value is 2.36% [at 19.5 µM] (inactive).
Still for that read-out and setting: under `COC(C(=O)N1Cc2[nH]nc(NC(=O)c3ccc(N4CCN(C)CC4)cc3)c2C1)c1ccccc1` (stereo not given) stands -19.9% (inactive); under `NC(=O)c1ccc2nc(-c3ccc(Oc4ccc(Cl)cc4)cc3)[nH]c2c1`, -27.1% (inactive); under `CC(C)[C@@H](CS(=O)(=O)C(C)C)N1C(=O)[C@@](C)(CC(=O)O)C[C@H](c2cccc(Cl)c2)[C@H]1c1ccc(Cl)cc1`, 12.1% (inactive).
On to `Cc1ccc(C(=O)Nc2ccc(Oc3cc4cnn(C)c4cc3-c3cn[nH]c3)c(F)c2)c(=O)n1-c1ccc(F)cc1`, for which the Potency is 4.32 µM (active).
Still for that read-out and setting: under `Cn1c(=O)c(F)c(Nc2ccc(I)cc2F)c2c(=O)n(CC(O)CO)cnc21` (stereo not given) stands 0.0544 µM (active).
Take `Cc1c2oc3c(C)ccc(C(=O)N[C@@H]4C(=O)N[C@H](C(C)C)C(=O)N5CCC[C@H]5C(=O)N(C)CC(=O)N(C)[C@@H](C(C)C)C(=O)O[C@@H]4C)c3nc-2c(C(=O)N[C@@H]2C(=O)N[C@H](C(C)C)C(=O)N3CCC[C@H]3C(=O)N(C)CC(=O)N(C)[C@@H](C(C)C)C(=O)O[C@@H]2C)c(N)c1=O` (I: T[dV]P[Sar][NMeV] / II: T[dV]P[Sar][NMeV]; ester I:1-I:C, II:1-II:C; linker I:N-II:N via Actinocin(9to1)): the Potency was 0.0863 µM (active).
Still for that read-out and setting: the figure for `COc1cc(N2CCC(N(C)C)CC2)ccc1Nc1ncc(Cl)c(Nc2ccccc2P(C)(C)=O)n1` is 3.85 µM (active).
Turning to `COc1cc2ncnc(Nc3ccc(F)c(Cl)c3)c2cc1OCCCN1CCOCC1`, the “activity change, negative = viability loss” value is -20.8% (inactive).
Regarding `S=c1nc[nH]c2nc[nH]c12`, the Potency was 6.85 µM (active).
In the case of `COC(C)(C)CCn1nc(Nc2c(C)cccc2C)c2cnc(Nc3ccc(OCCN4CCCC4)c(F)c3)nc21`, the Potency is 19.3 µM (active).
In the case of `CN(c1nccc(=O)[nH]1)C1CCN(c2nc3ccccc3n2Cc2ccc(F)cc2)CC1`, the “activity change, negative = viability loss” value was 15.2% (inactive).
`FC(F)(F)c1ccc(/C=C/c2nc(COc3ccc(CCCCn4ccnn4)cc3)co2)cc1`: the “activity change, negative = viability loss” value is 5.87% (inactive).
In the case of `COC(=O)c1ccc2c(C(=Nc3ccc(N(C)C(=O)CN4CCN(C)CC4)cc3)c3ccccc3)c(O)[nH]c2c1`, the Potency is 24.3 µM (active).
Still for that read-out and setting: the figure for `C=CC(=O)Nc1cc2c(Nc3ccc(F)c(Cl)c3)ncnc2cc1OCCCN1CCOCC1` is 21.7 µM (active); for `CC(Oc1cc(-n2cnc3ccc(CN4CCN(C)CC4)cc32)sc1C(N)=O)c1ccccc1C(F)(F)F` (stereo not given) it is 24.3 µM (active).
